The values below come from article PMC7862700, “An all-to-all approach to the identification of sequence-specific readers for epigenetic DNA modifications on cytosine”.

Holding throughout (test): DAPPL (digital affinity profiling via proximity ligation, sequencing); 10 mM Tris-HCl pH 7.5, 50 mM NaCl, 1 mM DTT, 4% glycerol, room temperature, 30 min; GST-TFs on glutathione beads, 16-mer random dsDNA library, 0.1% formaldehyde crosslink after washing; high values mean tight binding
What all share (conditions): protein: recombinant; tags: N-terminal GST; dsDNA, one strand shown

One assay deals with T1, ERF (Homo sapiens, UniProt P50548 1-548).
T1 sequence: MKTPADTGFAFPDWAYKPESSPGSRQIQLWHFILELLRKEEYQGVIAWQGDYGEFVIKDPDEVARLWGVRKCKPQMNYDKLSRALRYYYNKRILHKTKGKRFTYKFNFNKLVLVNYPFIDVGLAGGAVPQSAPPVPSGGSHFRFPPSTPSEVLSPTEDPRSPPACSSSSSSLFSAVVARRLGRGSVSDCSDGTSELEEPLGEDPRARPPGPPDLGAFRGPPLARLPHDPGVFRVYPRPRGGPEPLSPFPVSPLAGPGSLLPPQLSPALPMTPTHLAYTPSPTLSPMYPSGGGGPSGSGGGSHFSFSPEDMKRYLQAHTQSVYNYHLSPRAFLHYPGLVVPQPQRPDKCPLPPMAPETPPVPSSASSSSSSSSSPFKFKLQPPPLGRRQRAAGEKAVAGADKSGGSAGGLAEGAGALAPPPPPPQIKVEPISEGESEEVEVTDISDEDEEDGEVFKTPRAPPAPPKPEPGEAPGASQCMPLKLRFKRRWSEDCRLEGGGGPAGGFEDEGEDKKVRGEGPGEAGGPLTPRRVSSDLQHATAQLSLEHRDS
The procedure, abridged: (§1)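 GST fusions of human transcription factors were expressed in yeast and captured with glutathione beads. Once given DNA barcodes and pooled alongside a tag-only sample, they were incubated for 30 min at room temperature with 200 nmole of a random double-stranded 16-mer DNA library in Tris/NaCl/DTT/glycerol buffer, then washed, crosslinked (0.1% formaldehyde), proximity-ligated, PCR-amplified and sequenced on an Illumina NextSeq500. The binding signal of each hexamer is its read frequency for a factor divided by its frequency for the tag-only sample.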

Another assay deals with T2, ETV3L (Homo sapiens, UniProt Q6ZN32 1-361).
T2 sequence: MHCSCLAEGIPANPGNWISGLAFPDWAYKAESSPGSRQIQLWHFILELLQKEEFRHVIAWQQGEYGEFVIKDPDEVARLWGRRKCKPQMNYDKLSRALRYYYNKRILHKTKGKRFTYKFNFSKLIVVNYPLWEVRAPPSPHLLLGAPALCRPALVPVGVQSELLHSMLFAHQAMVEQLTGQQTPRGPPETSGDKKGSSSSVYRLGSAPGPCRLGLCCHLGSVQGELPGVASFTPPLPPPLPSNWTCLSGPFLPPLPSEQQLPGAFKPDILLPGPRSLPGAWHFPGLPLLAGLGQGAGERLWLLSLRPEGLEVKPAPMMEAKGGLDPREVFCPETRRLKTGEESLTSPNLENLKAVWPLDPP
Summed up:
as §1

The next assay concerns the target T3, ETS2 (Homo sapiens, UniProt P15036 1-469).
T3 sequence: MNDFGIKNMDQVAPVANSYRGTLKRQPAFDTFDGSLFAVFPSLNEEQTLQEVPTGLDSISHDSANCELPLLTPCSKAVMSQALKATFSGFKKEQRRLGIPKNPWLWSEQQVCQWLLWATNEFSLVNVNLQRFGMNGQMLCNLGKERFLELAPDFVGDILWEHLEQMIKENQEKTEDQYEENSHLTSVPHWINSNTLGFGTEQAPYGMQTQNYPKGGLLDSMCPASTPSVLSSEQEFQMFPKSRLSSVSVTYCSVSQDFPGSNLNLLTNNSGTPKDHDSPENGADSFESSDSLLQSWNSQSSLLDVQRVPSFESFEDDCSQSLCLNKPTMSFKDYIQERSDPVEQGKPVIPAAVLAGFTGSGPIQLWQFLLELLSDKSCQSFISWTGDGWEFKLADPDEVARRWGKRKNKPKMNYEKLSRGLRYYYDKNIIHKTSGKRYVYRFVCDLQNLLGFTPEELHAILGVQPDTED
Summed up: as §1

The target in a further assay is T4, SPDEF (Homo sapiens, UniProt O95238 1-335).
T4 sequence: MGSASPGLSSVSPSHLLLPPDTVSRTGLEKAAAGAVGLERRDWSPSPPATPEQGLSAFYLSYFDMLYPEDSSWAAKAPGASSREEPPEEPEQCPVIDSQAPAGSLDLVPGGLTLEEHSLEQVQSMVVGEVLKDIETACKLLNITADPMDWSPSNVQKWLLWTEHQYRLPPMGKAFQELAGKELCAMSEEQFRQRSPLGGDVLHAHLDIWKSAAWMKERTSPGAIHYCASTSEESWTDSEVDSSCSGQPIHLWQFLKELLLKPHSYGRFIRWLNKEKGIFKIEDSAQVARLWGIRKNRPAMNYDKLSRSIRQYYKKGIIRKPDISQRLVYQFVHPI
The procedure, abridged:
as §1

The target in another assay is ETV6 (Homo sapiens, UniProt P41212 1-452). The procedure, abridged: as §1
For a further assay, the target named is T5, ETV3 (Homo sapiens, UniProt P41162-2 1-143).
T5 sequence: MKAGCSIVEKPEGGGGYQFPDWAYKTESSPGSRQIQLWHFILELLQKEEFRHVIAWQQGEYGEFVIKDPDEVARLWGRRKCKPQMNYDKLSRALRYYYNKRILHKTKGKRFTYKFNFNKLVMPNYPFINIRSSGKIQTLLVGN
Summed up: as §1

A further assay has as its target T6, ETV7 (Homo sapiens, UniProt Q9Y603 1-341).
T6 sequence: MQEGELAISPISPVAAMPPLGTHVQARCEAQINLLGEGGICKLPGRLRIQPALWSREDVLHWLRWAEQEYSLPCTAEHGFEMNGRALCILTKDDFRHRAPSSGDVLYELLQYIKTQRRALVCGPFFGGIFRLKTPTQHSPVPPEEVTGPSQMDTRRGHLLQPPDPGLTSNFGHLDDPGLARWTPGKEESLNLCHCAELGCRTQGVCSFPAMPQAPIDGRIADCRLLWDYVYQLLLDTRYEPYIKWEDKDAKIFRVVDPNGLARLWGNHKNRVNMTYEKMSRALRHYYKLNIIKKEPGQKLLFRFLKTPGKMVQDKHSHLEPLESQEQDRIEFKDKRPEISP
Summed up: as §1

For the next assay, the target named is T7, ELF5 (Homo sapiens, UniProt Q9UKW6-2 1-255).
T7 sequence: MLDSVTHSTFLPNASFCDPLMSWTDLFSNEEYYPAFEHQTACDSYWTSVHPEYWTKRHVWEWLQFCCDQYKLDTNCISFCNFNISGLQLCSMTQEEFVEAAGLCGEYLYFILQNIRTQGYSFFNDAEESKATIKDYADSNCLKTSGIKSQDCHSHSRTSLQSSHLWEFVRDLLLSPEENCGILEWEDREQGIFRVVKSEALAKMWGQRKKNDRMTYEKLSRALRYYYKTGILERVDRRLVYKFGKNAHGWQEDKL
Summed up: as §1

Chain of ETV6 (P41212 whole entry): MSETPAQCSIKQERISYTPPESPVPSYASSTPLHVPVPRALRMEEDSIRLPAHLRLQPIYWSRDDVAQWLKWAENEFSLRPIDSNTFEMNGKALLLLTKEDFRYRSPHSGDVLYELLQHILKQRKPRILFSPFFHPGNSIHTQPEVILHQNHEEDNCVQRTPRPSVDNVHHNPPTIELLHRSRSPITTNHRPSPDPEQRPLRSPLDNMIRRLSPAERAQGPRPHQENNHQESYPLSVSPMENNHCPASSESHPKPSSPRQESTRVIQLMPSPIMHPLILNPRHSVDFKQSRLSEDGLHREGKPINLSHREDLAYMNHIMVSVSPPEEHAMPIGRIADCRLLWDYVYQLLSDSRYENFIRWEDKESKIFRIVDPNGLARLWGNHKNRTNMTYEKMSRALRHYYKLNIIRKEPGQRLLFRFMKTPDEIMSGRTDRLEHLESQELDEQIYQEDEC

TGACTG: the binding signal was 1.15 fold enrichment (6-mer frequency, TF over GST control) with ERF; 1.16 fold enrichment (6-mer frequency, TF over GST control) with ETV3L; 1.17 fold enrichment (6-mer frequency, TF over GST control) with ETS2; 1.05 fold enrichment (6-mer frequency, TF over GST control) with SPDEF; 1.06 fold enrichment (6-mer frequency, TF over GST control) with ETV6.
In the case of CCCATG, the binding signal with ERF is 1.14 fold enrichment (6-mer frequency, TF over GST control); in the assay with ETV3L, 1.11 fold enrichment (6-mer frequency, TF over GST control); with ETS2 it was 1.02 fold enrichment (6-mer frequency, TF over GST control); with SPDEF, 1.1 fold enrichment (6-mer frequency, TF over GST control); in the assay with ETV3 it was 1.14 fold enrichment (6-mer frequency, TF over GST control); with ETV6, 1.12 fold enrichment (6-mer frequency, TF over GST control).
As to GAAAAA, the binding signal with ERF was 1.08 fold enrichment (6-mer frequency, TF over GST control); with ETV3L it was 1.16 fold enrichment (6-mer frequency, TF over GST control); with ETS2 it was 1.2 fold enrichment (6-mer frequency, TF over GST control); in the assay with ETV7, 1.16 fold enrichment (6-mer frequency, TF over GST control); in the assay with ELF5 it was 1.22 fold enrichment (6-mer frequency, TF over GST control); with ETV3, 1.09 fold enrichment (6-mer frequency, TF over GST control). Further, the binding signal in the assay with ETV6 is 1.17 fold enrichment (6-mer frequency, TF over GST control).
With AAAGCT, the binding signal is 1.02 fold enrichment (6-mer frequency, TF over GST control) with ERF; 1.01 fold enrichment (6-mer frequency, TF over GST control) with ETV3L; 1.03 fold enrichment (6-mer frequency, TF over GST control) in the assay with ETS2; 1.03 fold enrichment (6-mer frequency, TF over GST control) with ETV7; 1.01 fold enrichment (6-mer frequency, TF over GST control) in the assay with ELF5; 1.04 fold enrichment (6-mer frequency, TF over GST control) in the assay with ETV3. Further, in the assay with ETV6, the binding signal is 1.09 fold enrichment (6-mer frequency, TF over GST control).
On to AGCCTA, for which the binding signal is 1.12 fold enrichment (6-mer frequency, TF over GST control) in the assay with ERF; 1.09 fold enrichment (6-mer frequency, TF over GST control) in the assay with ETV3L; 1.04 fold enrichment (6-mer frequency, TF over GST control) in the assay with ETS2; 1.13 fold enrichment (6-mer frequency, TF over GST control) with ETV7; 1.1 fold enrichment (6-mer frequency, TF over GST control) with ETV3.
For the sequence AGGCTC, the binding signal is 1.14 fold enrichment (6-mer frequency, TF over GST control) in the assay with ERF; 1.08 fold enrichment (6-mer frequency, TF over GST control) with ETV3L; 1.02 fold enrichment (6-mer frequency, TF over GST control) with ETS2; 1.04 fold enrichment (6-mer frequency, TF over GST control) with ETV7; 1.04 fold enrichment (6-mer frequency, TF over GST control) in the assay with ELF5; 1.01 fold enrichment (6-mer frequency, TF over GST control) in the assay with ETV3. In addition, the binding signal in the assay with ETV6 is 1.16 fold enrichment (6-mer frequency, TF over GST control).
For AACGCC, the binding signal in the assay with ERF was 1 fold enrichment (6-mer frequency, TF over GST control); in the assay with ETV3L, 1.11 fold enrichment (6-mer frequency, TF over GST control); with ETS2, 1.06 fold enrichment (6-mer frequency, TF over GST control); in the assay with ELF5, 1.01 fold enrichment (6-mer frequency, TF over GST control); in the assay with ETV3 it was 1.06 fold enrichment (6-mer frequency, TF over GST control); with ETV6 it was 1.19 fold enrichment (6-mer frequency, TF over GST control).
Turning to ATCGTT, the binding signal is 1.01 fold enrichment (6-mer frequency, TF over GST control) in the assay with ERF; 1.11 fold enrichment (6-mer frequency, TF over GST control) in the assay with ETV3L; 1.06 fold enrichment (6-mer frequency, TF over GST control) with ETS2; 1 fold enrichment (6-mer frequency, TF over GST control) with ETV3; 1.06 fold enrichment (6-mer frequency, TF over GST control) with ETV6.
In the case of GCGCCT, the binding signal in the assay with ERF is 1.05 fold enrichment (6-mer frequency, TF over GST control); in the assay with ETV3L it was 1.07 fold enrichment (6-mer frequency, TF over GST control); in the assay with ETS2, 1.02 fold enrichment (6-mer frequency, TF over GST control); with ETV7, 1.06 fold enrichment (6-mer frequency, TF over GST control); in the assay with ELF5, 1.04 fold enrichment (6-mer frequency, TF over GST control); with ETV3, 1.1 fold enrichment (6-mer frequency, TF over GST control). For the same sequence, the binding signal with ETV6 is 1.12 fold enrichment (6-mer frequency, TF over GST control).
Take AGCCCC: the binding signal in the assay with ERF was 1.03 fold enrichment (6-mer frequency, TF over GST control); in the assay with ETV3L, 1.07 fold enrichment (6-mer frequency, TF over GST control); in the assay with ETS2 it was 1.09 fold enrichment (6-mer frequency, TF over GST control); with ELF5, 1.01 fold enrichment (6-mer frequency, TF over GST control); in the assay with ETV3, 1.11 fold enrichment (6-mer frequency, TF over GST control); with ETV6, 1.12 fold enrichment (6-mer frequency, TF over GST control).
Regarding GTCCAC, the binding signal with ERF is 1.07 fold enrichment (6-mer frequency, TF over GST control); with ETV3L it was 1.12 fold enrichment (6-mer frequency, TF over GST control); with ETS2 it was 1.05 fold enrichment (6-mer frequency, TF over GST control); with ETV7, 1.01 fold enrichment (6-mer frequency, TF over GST control); in the assay with ETV6, 1.03 fold enrichment (6-mer frequency, TF over GST control).
Consider TCCCAG, for which the binding signal with ERF was 1.05 fold enrichment (6-mer frequency, TF over GST control); in the assay with ETV3L, 1.08 fold enrichment (6-mer frequency, TF over GST control); with SPDEF, 1.07 fold enrichment (6-mer frequency, TF over GST control); in the assay with ETV7 it was 1.16 fold enrichment (6-mer frequency, TF over GST control); with ELF5, 1.12 fold enrichment (6-mer frequency, TF over GST control); with ETV3 it was 1.07 fold enrichment (6-mer frequency, TF over GST control).
Regarding CGATGA, the binding signal is 1.14 fold enrichment (6-mer frequency, TF over GST control) with ERF; 1.12 fold enrichment (6-mer frequency, TF over GST control) in the assay with ETV3L; 1.13 fold enrichment (6-mer frequency, TF over GST control) with ETV7; 1.01 fold enrichment (6-mer frequency, TF over GST control) with ELF5.
In the case of AAGCCC, the binding signal is 1.11 fold enrichment (6-mer frequency, TF over GST control) with ERF; 1.07 fold enrichment (6-mer frequency, TF over GST control) with ETV3L; 1.01 fold enrichment (6-mer frequency, TF over GST control) with ETV7; 1.02 fold enrichment (6-mer frequency, TF over GST control) with ELF5; 1.1 fold enrichment (6-mer frequency, TF over GST control) in the assay with ETV3; 1.03 fold enrichment (6-mer frequency, TF over GST control) with ETV6.
On to TTATCA, for which the binding signal is 1.14 fold enrichment (6-mer frequency, TF over GST control) with ERF; 1.15 fold enrichment (6-mer frequency, TF over GST control) with ETV3L; 1.04 fold enrichment (6-mer frequency, TF over GST control) with ETS2; 1.03 fold enrichment (6-mer frequency, TF over GST control) in the assay with ETV7; 1.07 fold enrichment (6-mer frequency, TF over GST control) with ELF5; 1.09 fold enrichment (6-mer frequency, TF over GST control) in the assay with ETV3. Moreover, the binding signal with ETV6 was 1 fold enrichment (6-mer frequency, TF over GST control).
